An excerpt weighted towards active compounds, which were near 8.7% of everything screened.
PostGolgi ctrl = yeast control strain growth, post-Golgi counter-screen; efflux-deficient yeast background strain, growth absorbance A615, 16 h; inhibition, % at 10 µM; 5% of 98,000 active; AID 738
Smad3 inh = inhibitors of human Smad3 transcription factor binding; TR-FRET Smad3/Dy647-FoxH1 peptide binding, europium anti-His; inhibition, % at 25 µM; 0.29% of 88,000 active; P84022; AID 630;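 active means compounds that reduce the energy-transfer binding signal between the protein and its labelled peptide by more than half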;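 further: 0% = Smad3 plus labelled peptide maximal FRET and 100% = peptide-only background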
Target sequence (P84022 whole entry, looked up): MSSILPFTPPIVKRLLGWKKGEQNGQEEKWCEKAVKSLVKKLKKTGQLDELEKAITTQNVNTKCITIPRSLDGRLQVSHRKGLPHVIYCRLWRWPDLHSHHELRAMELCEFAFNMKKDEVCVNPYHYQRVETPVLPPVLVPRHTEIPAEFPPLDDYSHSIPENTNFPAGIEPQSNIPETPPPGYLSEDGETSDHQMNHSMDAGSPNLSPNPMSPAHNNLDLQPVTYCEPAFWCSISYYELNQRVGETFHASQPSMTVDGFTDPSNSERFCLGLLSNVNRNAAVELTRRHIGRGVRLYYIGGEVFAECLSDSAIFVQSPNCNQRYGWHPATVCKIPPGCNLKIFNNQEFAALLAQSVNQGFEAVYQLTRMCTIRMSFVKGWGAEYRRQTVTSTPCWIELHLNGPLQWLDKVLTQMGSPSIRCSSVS
Cav3 T inh = blocks human Cav3.2 T-type calcium channel; O95180; Cav3.2-expressing cells, Fluo-4 calcium fluorescence FDSS; stronger effect = lower value; B-score at 10 µM; 4% of 100,000 active;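 active means single-dose well whose peak fluorescence ratio is a statistical outlier from its plate by either plate-standardised score or position-corrected B-score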
TNAP act DEA = activates human TNAP at intermediate phosphate acceptor concentration; 64,000 tested, under 10 active; P05186; activation factor at 20 µM; purified TNAP, CDP-star luminescence, 100 mM DEA, 30 min; stronger effect = higher value; scale: 0 levamisole-inhibited, 1 vehicle-only enzyme;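 active means activation factor of at least 2 at 20 µM, relative to controls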
DAT uptake mod = human DAT dopamine uptake with cocaine, either direction. B-score at 10 µM. 1.3% of 110,000 active. AID 449768. Q01959. LLC-PK1 hDAT cells, [14C]-dopamine uptake with cocaine IC80; actives deviate in either direction;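 active means Z score or B-score, a plate-position-corrected score, falls beyond the plate's 99.7% confidence bounds, in either direction; inactive means both scores lie inside the 99.7% bounds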;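 further: scored against the spread of the other compound wells on the same plate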
PostGolgi yeast = growth inhibition of a yeast mutant, post-Golgi transport screen | post-Golgi transport phenotypic cell assay | inhibition, % at 10 µM | 0.9% of 98,000 active | AID 739;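 further: yeast cells grown in 1536-well plates; yeast grown about 18 h at 30C before absorbance read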
Starred values were filed as active, the others as inactive; . = no result shown; [ ] = dose if it differs, or a comment. Unless noted, no stated cut-off is given here; in the data, active means inhibition above about 30%; inactive means the rest.

SMILES | PostGolgi ctrl | Smad3 inh | Cav3 T inh | TNAP act DEA | DAT uptake mod | PostGolgi yeast
O=C(Nc1nccs1)c1ccc(S(=O)(=O)NCc2cccs2)cc1 | 12 | -4 | -0.037 | 1 | 0.37 | 1
Cc1ccc(C)c(N2CCN(C(=O)CNS(=O)(=O)c3cccs3)CC2)c1 | 16 | 2 | 0.22 | . | 1.7* | -7
CCOC(=O)c1c(C)[nH]c(C(=O)COC(=O)C(C)N2C(=O)C3CCCCC3C2=O)c1C (configuration not stated) | -7 | -1 | -3.2* | . | 1.6 | -10
Nc1c(NC2CCCCC2)c2ccccc2oc1=O | 13 | 4 | 0.06 | 0.9 | 0.87 | 3
CCC(c1nnnn1Cc1ccco1)N1CCN(c2cc(Cl)ccc2C)CC1 (configuration not stated) | 56* | -1 | -5.8* | 1 | 0.75 | 4
Oc1c(Cl)cc(Cl)cc1C=Nc1ccc(Br)cc1 | 14 | . | -7.6* | . | 1.4 | -22
O=C(N[C@@H](Cc1ccc(O)cc1)C(=O)O)c1ccncc1 | . | . | -1.5 | . | -0.037 | .
COc1cccc2c1C(=O)c1c(O)c3c(c(O)c1C2=O)C[C@@](O)(C(=O)CO)C[C@@H]3O[C@H]1C[C@H](N)[C@@H](O)[C@H](C)O1 | . | . | -5.6* | . | -0.33 | .
NC12CC3CC(CC(C3)C1)C2 | . | . | 0.96 | . | -0.56 | .
O=C(NCCn1cc(SCc2ccc(F)cc2)c2ccccc21)c1c(F)cccc1F | . | . | -0.013 | . | 2.5 | .
CCOc1c2ccc(C(=O)NCc3ccc(C)cc3)cc2nn1CC | -4 | . | 0.63 | . | 3.2* | -8
CCn1cc(C2=NC(C(C)C)CO2)c2ccccc21 (configuration not stated) | 12 | 4 | -0.28 | 0.9 | 1.3 | 3
Cc1ccc(C(=O)CSc2nc(C)cc(=O)[nH]2)cc1 | 9 | -17 | 0.98 | . | 0.85 | 4
O=c1[nH]cnc2c1sc(=S)n2-c1ccccc1 | 8 | 2 | 0.59 | 1 | 0.19 | -1
CCn1c(SCC(=O)N2CCCc3ccccc32)nc2ccccc2c1=O | 40* | 14 | -6.9* | 1 | 3.1* | -1
Cc1oc(/C=N/NC(=O)CN(c2ccccc2Br)S(C)(=O)=O)cc1Br | -7 | . | -2.2 | . | -1.4 | 3
Cc1ccc(-c2csc3ncnc(SCC(=O)c4ccc5c(c4)OCCO5)c23)cc1 | 2 | . | -0.65 | . | 0.0054 | 4
O=C(Nc1ccccc1N1CCN(C(=O)c2ccccc2)CC1)c1cc(Br)ccc1Cl | 31* | 7 | -1.9 | . | 0.49 | 8
COc1ccccc1NC(=O)N(Cc1ccco1)Cc1cc2cccc(C)c2[nH]c1=O | 37* | -2 | -2.4 | 0.9 | 1.2 | -3
N#Cc1nc(-c2cccs2)oc1NCCN1CCOCC1 | 2 | -9 | . | 0.9 | . | -4
Cc1cccc(NC(=O)C2(c3ccccc3)CC2(Cl)Cl)c1 (configuration not stated) | 35* | . | -8* | . | . | 13
CCO[C@H]1OC(C(=O)NCc2nc3ccccc3[nH]2)=C[C@@H](c2ccc3c(c2)OCO3)[C@@H]1CCCO | . | . | 0.22 | . | 2.7* | .
O=S(=O)(c1ccc(Br)cc1)N1CCN(c2ccc3nnc(-c4ccccc4)n3n2)CC1 | 56* | 0 | 0.66 | . | -0.8 | 16
O=C(CCCOc1ccccc1)N1CCN(c2ccccc2)CC1 | 17 | -1 | -4.3* | . | 0.76 | -3
CC1CCN(C(=O)c2ccc3c(c2)OCCO3)CC1 | 5 | -1 | -0.081 | 0.9 | 6.7* | -11
SMILES | PostGolgi ctrl | Smad3 inh | Cav3 T inh | TNAP act DEA | DAT uptake mod | PostGolgi yeast
CCc1ccccc1NC(=O)CC1S/C(=N\c2nccs2)N(CC)C1=O (configuration not stated) | 5 | 1 | -0.59 | 0.8 | -0.14 | -2
CCOC(=O)CN(C(=O)CSc1nnc(-c2cccc(OC)c2)o1)c1ccc(F)cc1 | 12 | 13 | -0.76 | 0.9 | 1.3 | -16
O=c1n(Cc2ccc(Cl)cc2)c2sc3c(c2c2ncnn12)CCCC3 | 93* | -16 | 0.084 | 1 | 0.48 | 16
CCc1c(C)nc(N)n2c(SCC(=O)N3CCCc4ccccc43)nnc12 | 12 | -12 | 1.5 | 0.8 | 0.058 | 7
Cc1ccc(NC(CNS(=O)(=O)c2ccc(Cl)cc2)c2ccccc2)cc1 (configuration not stated) | 31* | . | . | . | 0.025 | -1
O=C(NCc1ccco1)c1ccc2c(c1)C(=O)c1ccccc1-2 | -7 | -1 | -0.24 | 0.9 | -0.33 | -4
CC1=C(C(=O)OCc2ccccc2)C(c2ccco2)C2=C(CC(C)(C)CC2=O)N1 (configuration not stated) | 10 | 5 | . | 0.9 | -0.33 | -4
Cc1ccc(Cn2c(N3CCCCCC3)nc3c2c(=O)[nH]c(=O)n3C)cc1 | 43* | 5 | . | 0.9 | 1.7 | 6
Cc1nn(-c2ccccc2)c(Cl)c1C(=O)Nc1nnc(C2CCCC2)s1 | 4 | 9 | -5* | 0.9 | 1.5 | -4
CSc1nc2ccc(S(=O)(=O)N(C)C)cc2s1 | 15 | 10 | 0.25 | . | -0.13 | -5
Cc1cccc(OCCn2c(NC(=O)c3ccco3)nc3ccccc32)c1 | 51* | 7 | -3.6 | 0.9 | 1.6 | 3
Cc1ccc(N)cc1CN1CCCC1=O | 21 | 3 | . | 0.9 | -1.9* | -1
COc1ccc2c(c1)c(CC(=O)O)c(C)n2C(=O)c1ccc(Cl)cc1 | . | 7 | 1.9 | 0.9 | 4.1* | .
COc1ccc(CC(=O)Nc2nc3ccc(F)cc3s2)cc1S(=O)(=O)N1CCOCC1 | 3 | -7 | -2.1 | . | 0.75 | 0
O=[N+]([O-])c1ccc(-c2nnc(CSc3nc(-c4ccccc4)nc4ccc(F)cc34)o2)cc1 | . | 2 | . | . | . | .
O=c1c2ccccc2n(Cc2ccc(Cl)cc2)c(=O)n1Cc1ccco1 | 75* | 10 | . | 0.9 | -0.65 | -2
COc1ccc(CCNC(=O)c2c(O)c3cccc4c3n(c2=O)CC4)cc1 | 12 | -15 | 0.17 | 0.9 | 0.039 | -7
O=C(CNC(=O)/C(=C\c1ccc(F)cc1)NC(=O)c1ccccc1)OCc1ccccc1 | 3 | . | 0.99 | . | 0.8 | 5
c1ccc(CC2CCN(C(c3cccs3)c3nnnn3C3CCCC3)CC2)cc1 (configuration not stated) | 12 | 0 | -3.4* | 0.9 | -0.72 | -8
c1ccc2c[n+](Cc3ccnc4ccccc34)ccc2c1 | . | 101* | . | . | . | .
CCSc1nnc(Cc2cc(=O)[nH]c(=O)[nH]2)n1-c1cc(C)ccc1C | 30* | 4 | 0.41 | 0.9 | -0.32 | -6
O=C(Nc1nnc(-c2ccccc2)o1)Nc1ccccc1Cl | 0 | 5 | . | 0.8 | . | 7
CCOc1ccccc1N(CC(=O)NC(C)(C)C)C(=O)Cn1nnc(-c2ccc(C)o2)n1 | 7 | -2 | -0.64 | 0.9 | -0.36 | -2
COc1ccc2nc(NC(=O)Cc3cccs3)sc2c1 | -2 | 4 | 0.081 | . | -0.0092 | 7
C=CCN(C(=O)CCC(=O)O)C1CC(=O)N(c2ccc(OC)cc2)C1=O (configuration not stated) | -5 | 5 | -0.026 | 1 | -1.8 | 8
O=C(CSc1nnc(CNC(=O)c2cccs2)o1)NC1CCCC1 | 2 | -15 | -0.056 | 0.9 | 0.33 | -2
COc1ccc2ccccc2c1/C=C/C(=O)c1ccccc1 | . | -18 | . | . | . | .
Cc1ccc(-n2nnc(-c3cccnc3Cl)n2)cc1 | . | . | 1.1 | . | -0.017 | .

Compound activity (PubChem)
